KB-V1 MDR tox: qHTS assay for MDR1-selective chemotherapeutics: Primary screen using the drug-selected MDR subline cells KB-V1. KB-V1 MDR cells viability, CellTiter-Glo, 72 h. AID 1347076, 2019. 400,000 tested, 3.4% active. Potency, µM (titrated, usually from 46.1 µM), hits mostly cytotoxic; further: nearly all actives have a fitted effect of over 60% in size
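Drug-selected KB-V1 cells, grown in DMEM lacking phenol red with 10% FBS, receive compound titrations; after three days at 37 degrees C, surviving cell ATP is quantified by CellTiter-Glo luminescence and responses normalized and curve-fitted.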
HT1080NT lethal: qHTS for induction of synthetic lethality in tumor cells producing 2HG: qHTS for the HT-1080-NT fibrosarcoma cell line. 360,000 tested, 1.6% active. Potency, µM (titrated, usually from 46.1 µM), usual class: cytotoxic. AID 686970, 2013. HT-1080-NT fibrosarcoma viability, CellTiter-Glo ATP luminescence, 48 h;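 further: NT is the 2HG producing partner of a matched IDH1 knockdown line; nearly all actives have a fitted effect of over 55% in size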
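Viability of the 2HG-overproducing fibrosarcoma line after 48 hours of compound exposure at 37 degrees C was determined by luminescence with CellTiter-Glo, and concentration-effect curves were then fitted and categorized.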
KB-3-1 cytotox: qHTS assay for MDR1-selective chemotherapeutics: Primary screen using the parental adenocarcinoma cell KB-3-1; 400,000 tested, 1.4% active; Potency, µM (top dose mostly 46.1 µM), hits mostly cytotoxic; KB-3-1 viability, CellTiter-Glo ATP luminescence, 72 h; AID 1347075, 2019; further: nearly all actives have a fitted effect of over 60% in size
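KB-3-1 cells, DMEM (no phenol red) + 10% FBS; compound by pin transfer, 72 h, 37 °C. Readout: CellTiter-Glo luminescence after 10 min. Data normalized, curve-fitted.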
SW480 rerep: A quantitative high throughput screen for small molecules that induce DNA re-replication in SW480 colon adenocarcinoma cells; SW480 DNA re-replication, Hoechst DNA content imaging, 48 h; Potency, µM (highest dose often 46.1 µM), hits mostly activators; 340,000 tested, 1.8% active; AID 624297, 2012; further: nearly all actives have a fitted effect of over 55% in size
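SW480 cells exposed to compounds for 48 hr at 37 C, 5% CO2, then Hoechst-stained 40 min. Nuclear DNA content imaged by fluorescence scanning (405 nm excitation, 500-530 nm emission); re-replication scored as increased high-intensity nuclei.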
MCF10A rereplic: A quantitative high throughput screen for small molecules that induce DNA re-replication in MCF 10a normal breast cells; MCF 10A DNA re-replication, Hoechst nuclear intensity, 48 h; Potency, µM (series often up to 46.1 µM), most hits filed as activators; AID 624296, 2012; 350,000 tested, 2.9% active; further: nearly all actives have a fitted effect of over 50% in size
HT1080 IDH1KD tx: qHTS for induction of synthetic lethality in tumor cells producing 2HG: qHTS for the HT-1080-IDH1KD cell line. HT-1080 IDH1 knockdown viability, ATP luminescence, 48 h. 360,000 tested, 2% active. AID 686971, 2013. Potency, µM (titrated, usually from 46.1 µM), usual class: cytotoxic
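IDH1KD HT-1080 cells, 750/well, RPMI + 5% FBS; compound pinned after 2 h settling; 48 h, 37 °C; CellTiter-Glo luminescence; % activity normalised to DMSO and no-cell wells; curves fitted, classed by r2 and efficacy.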
Each line names hits and unclear results; the compound was inactive in the other large screens. Hits are enriched below; roughly 7.9% of the tested compounds scored in any of these assays. The call rests on the fitted dose curve; in most records, active means well fitted curve in the direction sought with a large enough effect; inconclusive means small, poorly fitted or top-dose-only effect, or another doubt; inactive means no such curve, though single readings can be large; an effect the other way counts as inactive or inconclusive.

COc1ccc2cc(C(C)C(=O)Nc3cccc(S(=O)(=O)N(C)C)c3)ccc2c1 (stereo not given)	KB-V1 MDR tox 13µM, HT1080NT lethal inconclusive, KB-3-1 cytotox 20.6µM, MCF10A rereplic inconclusive
CCOC(=O)N1CCN(C(=O)CSc2ccc(-c3ccncc3)nn2)CC1	none
O=C(Cn1c(=O)c(=O)n(Cc2ccccc2)c2ccc(Cl)cc21)Nc1ccc(F)cc1F	KB-3-1 cytotox inconclusive, HT1080 IDH1KD tx inconclusive
Cn1c(=O)c2c(nc(SCc3nc(N)nc(N4CCCCC4)n3)n2C)n(C)c1=O	KB-V1 MDR tox 15µM, KB-3-1 cytotox inconclusive
FC(F)(F)c1cnc(NNC(=S)Nc2ccccc2Cl)c(Cl)c1	KB-V1 MDR tox inconclusive, HT1080NT lethal inconclusive, KB-3-1 cytotox 16µM, HT1080 IDH1KD tx inconclusive
COc1ccc(-n2nc(C(=O)Nc3ccc4c(c3)OCO4)c3c4ccccc4n(C)c3c2=O)cc1	none
COc1ccc(CCn2c(C3CCCCC3)nc3c(c(=O)c4ccccc4n3C)c2=O)cc1	KB-V1 MDR tox 18.4µM, HT1080NT lethal inconclusive, KB-3-1 cytotox inconclusive, MCF10A rereplic 3.66µM, HT1080 IDH1KD tx inconclusive
Cc1ccc2nc(-c3cccc(Br)c3)cc(C(=O)NCC3CCCO3)c2c1 (stereo not given)	MCF10A rereplic 26µM
COC(=O)c1c(NC(=O)CSc2nnnn2-c2ccccc2)sc2c1CCC(C)C2 (stereo not given)	KB-V1 MDR tox inconclusive, SW480 rerep inconclusive
Cc1cccc(N2CCN(C(=O)CN3C(=O)CSc4c3c(C)nn4-c3ccccc3)CC2)c1C	none (no result: HT1080NT lethal, SW480 rerep, MCF10A rereplic, HT1080 IDH1KD tx)
CCCCN(CC)S(=O)(=O)c1ccc(C(=O)Nc2nnc(CSC)o2)cc1	KB-3-1 cytotox inconclusive, SW480 rerep inconclusive, MCF10A rereplic inconclusive, HT1080 IDH1KD tx inconclusive
Clc1ccc(-n2nnnc2-c2cnc3ccccc3c2-c2ccccc2)cc1	KB-V1 MDR tox 16.4µM, HT1080NT lethal inconclusive, HT1080 IDH1KD tx inconclusive
O=C(CCc1ccccc1)Nc1ccc2c(c1)OCO2	MCF10A rereplic inconclusive
COc1ccc(C2Nc3cc(OC)ccc3-n3cccc32)cc1 (stereo not given)	KB-V1 MDR tox inconclusive, SW480 rerep 20.6µM, MCF10A rereplic 16.4µM
Fc1ccc(Cn2cccc2C2=NC(c3ccccc3)CO2)cc1 (stereo not given)	none
O=C(COC(=O)CC(c1ccccc1)c1ccccc1)NCc1ccc(Cl)cc1	KB-V1 MDR tox 23µM, SW480 rerep inconclusive, MCF10A rereplic inconclusive
O=C(C1=C[C@H](c2ccccc2)C[C@H](OCCCCO)O1)N1CCN(Cc2ccc3c(c2)OCO3)CC1	none
O=C1COc2ccc(C(=O)CSc3nc4ccccc4c(=O)n3-c3ccc(Cl)c(Cl)c3)cc2N1	KB-V1 MDR tox inconclusive, SW480 rerep 18µM, MCF10A rereplic 13µM
CC(=O)C1(O)C(C)CC2C3CCC4CC(O)CCC4(C)C3=CCC21C (stereo not given)	SW480 rerep inconclusive, MCF10A rereplic 18.4µM
COc1ccc(-c2cc(-c3ccccc3)c(C#N)c(S(C)(=O)=O)n2)cc1	KB-3-1 cytotox inconclusive, SW480 rerep inconclusive, MCF10A rereplic inconclusive
NC(=O)CSc1nnc(-c2ccc3c(c2)OCO3)o1	none
CCCn1nnnc1SCC(=O)Nc1cccc(NC(=O)c2ccco2)c1	none
C=Cc1ccc(Cn2c(C)c(C(=O)NCc3ccc4c(c3)OCO4)sc2=O)cc1	KB-V1 MDR tox inconclusive, KB-3-1 cytotox inconclusive (no result: SW480 rerep, MCF10A rereplic)
Cc1ccc(Nc2nc(N)nc(CCl)n2)c(C)c1	KB-V1 MDR tox inconclusive, HT1080NT lethal 5.8µM, KB-3-1 cytotox inconclusive, MCF10A rereplic inconclusive, HT1080 IDH1KD tx inconclusive
CC1=NN(c2ccc(Cl)cc2)C(=O)C1C(c1cccc(O)c1)c1c(C)[nH]n(-c2ccc(Cl)cc2)c1=O (stereo not given)	HT1080NT lethal 16µM, MCF10A rereplic inconclusive, HT1080 IDH1KD tx inconclusive
Cc1cccc(Nc2nc(N)nc(CCl)n2)c1C	KB-V1 MDR tox inconclusive, HT1080NT lethal 1.6µM, KB-3-1 cytotox inconclusive, SW480 rerep inconclusive, MCF10A rereplic inconclusive, HT1080 IDH1KD tx 1.8µM
Cc1ccc(C)c(S(=O)(=O)N2CCCC2CNC(=O)C(=O)NCc2ccccn2)c1 (stereo not given)	SW480 rerep 18µM
Cc1cc(Nc2ccc(Cl)cc2)nc(NCc2ccccc2)n1	KB-V1 MDR tox 20.6µM, HT1080NT lethal inconclusive, KB-3-1 cytotox inconclusive, SW480 rerep inconclusive, MCF10A rereplic inconclusive, HT1080 IDH1KD tx inconclusive
O=C(Cn1c(=O)c2sccc2n(Cc2ccc([N+](=O)[O-])cc2)c1=O)NCCc1ccccc1	none
N#Cc1ccc(S(=O)(=O)N2CCCN(c3ccc(C(F)(F)F)cn3)CC2)cc1	MCF10A rereplic inconclusive
Cc1nnc(SCc2nnc(-c3ccccc3Br)o2)s1	KB-V1 MDR tox inconclusive
COc1cccc(C(c2c(NC(=O)c3ccccc3)sc(C)c2C)N2CCN(C)CC2)c1 (stereo not given)	KB-V1 MDR tox 20.6µM, KB-3-1 cytotox inconclusive
COc1ccc(OCCC(=O)NCc2ccccc2)cc1	none
CCOC(=O)[C@]12CCC=C1N(Cc1cccc3ccccc13)C(=O)[C@H](CC(=O)NCc1ccccc1)C2	KB-V1 MDR tox inconclusive (no result: SW480 rerep, MCF10A rereplic)
N#CC1=C(N)C(C#N)(C#N)[C@H](c2c(F)cccc2F)[C@H]2CC3(CC=C12)OCCO3	KB-V1 MDR tox inconclusive, HT1080NT lethal inconclusive, KB-3-1 cytotox 6.5µM, SW480 rerep 3.3µM, MCF10A rereplic 4.1µM, HT1080 IDH1KD tx 10µM
CC1CCCN(c2ccc([N+](=O)[O-])cc2C(=O)c2ccccc2)C1 (stereo not given)	HT1080NT lethal inconclusive, KB-3-1 cytotox inconclusive, SW480 rerep 4.1µM, MCF10A rereplic inconclusive, HT1080 IDH1KD tx 2.9µM
Cc1ccc(OCC(=O)N2CCCCC2C)c([N+](=O)[O-])n1 (stereo not given)	none
Cc1ccc(C(=O)CCS(=O)(=O)c2ccc(F)cc2)cc1	KB-3-1 cytotox inconclusive, SW480 rerep inconclusive, MCF10A rereplic inconclusive
COc1ccc(N=C2C(=Nc3ccc(OC)cc3)N(c3ccc(OC)cc3)C(=S)N2C)cc1	KB-V1 MDR tox inconclusive, HT1080 IDH1KD tx inconclusive
COc1ccc(C2=Nn3c([n+](C)c4ccccc43)SC2)cc1	HT1080NT lethal inconclusive, KB-3-1 cytotox 2.6µM, MCF10A rereplic inconclusive, HT1080 IDH1KD tx inconclusive
COc1ccc(C(=O)N2CC3(C)C4CCC3(C)C2(C#N)C4)cc1OC (stereo not given)	KB-V1 MDR tox inconclusive
Cc1c(C(=O)NCc2ccccn2)sc2nc(-c3ccc(F)cc3)cn12	KB-3-1 cytotox inconclusive, MCF10A rereplic inconclusive, HT1080 IDH1KD tx inconclusive
CCOC(=O)C1=C(CNCc2ccccc2Cl)NC(=O)NC1c1ccc2c(c1)OCO2 (stereo not given)	none
COc1ccc(CN2C(=O)CCC2(C)c2nnnn2-c2c(C)cccc2C)cc1OC (stereo not given)	none (no result: SW480 rerep, MCF10A rereplic)
CN(C)C(CNC(=O)c1cccc(S(=O)(=O)N2CC3(C)CC2CC(C)(C)C3)c1)c1ccco1 (stereo not given)	none
CN1CCN(C2=C(Cl)C(=O)c3ccccc3C2=O)CC1	KB-V1 MDR tox inconclusive, HT1080NT lethal inconclusive, KB-3-1 cytotox inconclusive, SW480 rerep 5.2µM, MCF10A rereplic 4.1µM, HT1080 IDH1KD tx inconclusive
CCNCc1cc(Cl)c(OCc2ccccc2)c(OCC)c1	HT1080NT lethal 16µM, HT1080 IDH1KD tx inconclusive
O=C(CCC1CCN(C(=O)C2CC=CCC2)CC1)Nc1ccccc1 (stereo not given)	KB-V1 MDR tox 16µM (no result: SW480 rerep, MCF10A rereplic)
